# From PubChem BioAssay
# Hits are enriched below; roughly 11% of the tested compounds scored in any of these assays.
# BAZ2B block: qHTS Assay for Inhibitors of BAZ2B; hit rate 4.4% among 360,000; AID 504333, 2011; AlphaScreen BAZ2B-H3K14Ac peptide displacement; Bromodomain adjacent to zinc finger domain protein 2B (Homo sapiens), Q9UIF8; Potency, µM (doses to about 114 µM), hits mostly inhibitors; also: nearly all actives have a fitted effect of over 60% in size
#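 BAZ2B 50 nM plus b-H3(5-23)K14Ac 50 nM, PBS pH 7.4/0.01% Tween-20, 30 min RT; compound added (max 110 uM), 30 min RT; streptavidin donor/Ni-chelate acceptor beads 10 ug/mL final, 20 min dark; AlphaScreen read.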
# L3MBTL1 block: qHTS Assay for the Inhibitors of L3MBTL1; AlphaScreen L3MBTL1–H3K9me1 peptide binding; hit rate 0.66% among 230,000; AID 485360, 2010; Lethal(3)malignant brain tumor-like protein 1 (Homo sapiens), Q9Y468; Potency, µM (highest dose often 57.1 µM), actives largely listed as inhibitors; also: nearly all actives have a fitted effect of over 60% in size
#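 First, the protein-peptide complex forms for 30 min at room temperature (L3MBTL1 50 nM, biotinylated H3K9me1 peptide 75 nM). Next, compounds are pin-transferred and incubated 30 min. Finally, AlphaScreen beads are added and read after 30 min.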
# JMJD2A Tudor inh: qHTS Assay for Inhibitors of JMJD2A-Tudor Domain. Lysine-specific demethylase 4A (Homo sapiens), O75164. AlphaScreen JMJD2A-Tudor / H3K4me3 peptide binding. Potency, µM (doses to about 114 µM), hits mostly inhibitors. hit rate 4.4% among 390,000; also: nearly all actives have a fitted effect of over 50% in size
# HP1b chromo inh: HTS for Inhibitors of HP1-beta Chromodomain Interactions with Methylated Histone Tails; Chromobox protein homolog 1 (Homo sapiens), P83916; AlphaScreen HP1-beta / biotin-H3K9me3 peptide binding; Potency, µM (series often up to 114 µM), usual class: inhibitors; hit rate 0.56% among 390,000; AID 540317, 2011; also: nearly all actives have a fitted effect of over 70% in size
# Target sequence (P83916 whole entry, looked up): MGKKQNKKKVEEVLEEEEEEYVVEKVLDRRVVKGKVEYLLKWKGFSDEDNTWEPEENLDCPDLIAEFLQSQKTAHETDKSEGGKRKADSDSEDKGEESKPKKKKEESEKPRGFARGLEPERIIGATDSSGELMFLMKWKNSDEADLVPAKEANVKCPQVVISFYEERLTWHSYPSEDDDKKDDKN
#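 AlphaScreen: HP1-beta (50 nM) preformed 30 min with biotin-H3(1-18)K9me3 peptide (50 nM) in PBS pH 7.4, 0.01% Tween-20. Compound added for 30 min at RT, then streptavidin donor/nickel chelate acceptor beads (10 ug/mL) for 30 min.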
# G9a block: qHTS Assay for Inhibitors of Histone Lysine Methyltransferase G9a; Histone-lysine N-methyltransferase EHMT2 (Homo sapiens), Q96KQ7; G9a H3K9 monomethylation, AlphaScreen, 2 h; Potency, µM (highest dose often 102 µM), most hits filed as inhibitors; hit rate 8.8% among 350,000; AID 504332, 2011; also: nearly all actives have a fitted effect of over 75% in size
# Target sequence (Q96KQ7 913-1193 limits assumed): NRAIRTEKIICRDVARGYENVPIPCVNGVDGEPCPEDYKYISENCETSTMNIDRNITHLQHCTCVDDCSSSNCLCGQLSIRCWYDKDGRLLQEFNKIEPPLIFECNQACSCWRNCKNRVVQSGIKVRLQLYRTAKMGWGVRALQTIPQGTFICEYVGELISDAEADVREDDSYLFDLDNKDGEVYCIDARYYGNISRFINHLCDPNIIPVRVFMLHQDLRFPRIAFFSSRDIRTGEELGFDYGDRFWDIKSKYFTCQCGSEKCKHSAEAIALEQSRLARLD
#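 G9a (20 nM) was preincubated 15 min with compound, then reacted 2 h at room temperature with 500 nM biotin-H3K9 peptide and 20 µM SAM. Monomethyl-H3K9 detected by AlphaScreen using anti-H3K9me1 antibody.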
# Numbers stand for hits; n = inactive; u = inconclusive; x = no result given; [ ] = dose if it differs, or a comment. Calls follow the shape of the dose curve; as a rule, active = well fitted inhibition curve with a large enough effect; inconclusive = small, poorly fitted or top-dose-only effect; inactive = no such curve, though single readings can be large or run the other way.
SMILES,BAZ2B block,L3MBTL1 block,JMJD2A Tudor inh,HP1b chromo inh,G9a block
Cc1ccc(S(=O)(=O)NN=C2CCC(C(C)(C)C)CC2)cc1[N+](=O)[O-] (centres undefined),n,n,n,n,35µM
CCCCn1c(N)c(N(CCOC)C(=O)c2cc(-c3ccco3)nc3ccccc23)c(=O)[nH]c1=O,50µM,u,40µM,n,40µM
CC(=O)c1ccc(OCc2cc(C(=O)N3CC4C[C@@H]5CC3C[C@H](C4)C5)no2)cc1,n,x,n,n,n
COc1ccc(OC)c2c1nc1n2CCS1,n,n,n,u,1.8µM
O=C(Nc1ccccc1C(=O)NCCN1CCOCC1)c1ccco1,n,n,n,n,50.1µM
C=CCc1ccccc1OCCn1ccnc1,50µM,n,n,u,8.9µM
CCOC(=O)c1c(-c2ccccc2)csc1NC(=O)c1cc(-c2cccc(OC)c2)on1,n,x,n,n,3.98µM
N#CCCN(CC(=O)O)S(=O)(=O)c1ccccc1,n,x,n[11.4 µM],n,u
Cc1nc2ccccc2n1CCc1nc2c3ccccc3nc(SCc3ccc(C#N)cc3)n2n1,n,x,n,n,n
CCONC(=O)Nc1ccccc1[N+](=O)[O-],n,n,n,n,71µM
O=C(NCCCn1ccnc1)/C(=C/c1ccc(F)cc1)NC(=O)c1ccccc1,71µM,x,n,n,n
COc1cc(NC(=S)NCCO)c(OC)cc1Cl,n,n,n,u,x
CCN(CC)c1ccc(-c2nc(-c3ccco3)no2)cc1[N+](=O)[O-],n,x,n,n,n
CN1CCN(CCOc2ccc(Cl)c(Cl)c2)CC1,50µM,n,0.79µM,16µM,10µM
O=C(O)CN1C(=O)/C(=C\c2cccc(OCc3ccccc3)c2)SC1=S,56µM,n[2.29 µM],u,u,n[0.501 µM]
COC(=O)c1ccccc1NC(=O)C1=CC(c2ccc(C)cc2)=NS(=O)(=O)N1C,u,x,u,n,12.6µM
Cn1c(C(=O)NCc2cccc(F)c2)cc2cc(S(=O)(=O)N3CCCCC3)ccc21,n,x,n,n,n
COc1ccc(-n2nc(C(=O)Nc3cc(C)ccn3)c3c4ccccc4n(C)c3c2=O)cc1,x,x,n,n,u
COC(=O)[C@@H]1CC2=CC(=O)CC[C@]2(C)[C@@]23O[C@@H]2C[C@@]2(C)[C@H](CC[C@@]24CCC(=O)O4)[C@@H]13,x,x,x,x,n
COc1cccc(-n2nc(C(=O)O)c3ccccc3c2=O)c1,n,n,n,n,u
COc1ccc(OC)c2[nH]c(C(=O)N3CCC(C(=O)O)CC3)cc12,n,x,n,n,n
CC1CCc2nc3ccc(S(=O)(=O)N4CCC(C(=O)O)CC4)cc3c(C(=O)O)c2C1 (centres undefined),u,n,u,n,31.6µM
Cc1cccc(C(=O)NC(=S)Nc2ccccc2C(F)(F)F)c1,n,n,u,n,n
COc1ccc(NC(=O)C(C)Sc2cc(-c3ccccc3)nc(C)n2)cc1Cl (centres undefined),n,x,n,n,n
CN1C(=O)/C(=C/c2cc(C(C)(C)C)c(O)c(C(C)(C)C)c2)NC1=S,n,x,n,n,13µM
SMILES,BAZ2B block,L3MBTL1 block,JMJD2A Tudor inh,HP1b chromo inh,G9a block
Cc1csc(SCC(=O)NC(=O)NC2CCCC2)n1,n,n,n,n,45µM
COC(=O)c1ccccc1NC(=O)NC1CCN(Cc2ccccc2)CC1,n,n,n,n,n
O=c1c(-c2ccco2)[n+]([O-])c2ccccc2n1OCc1ccccc1,n,x,50.1µM,u,6.31µM
Cc1ccc(N=C2C(=O)Nc3c(C)cccc32)cc1,n,n,n,n,n
O=C(Oc1ccc(C(=S)N2CCOCC2)cc1)c1ccc([N+](=O)[O-])cc1,n,n[2.29 µM],n,n,n[0.501 µM]
COc1ccc2nc3cc(Cl)ccc3c(Nc3cc(C(C)C)c(O)cc3C)c2c1,u,u,u,n,n
O=C(CC1CCCCC1)NCc1ccccn1,n,x,n,n,n[12.7 µM]
Cc1oc(-c2ccc(C(=O)N(C)Cc3ccccc3)cc2)nc1CN1CCc2ccccc21,25µM,x,28µM,n,u
O=C(NCc1ccccc1)C1Nc2ccc(OC(F)(F)F)cc2C2C=CCC12 (centres undefined),x,x,n,n,x
O=C(c1cccc(F)c1)N1CCN(C2CCCCC2)CC1,50µM,x,22µM,u,22µM
Cc1cccc(NC(=O)C(c2ccccc2)N2Cc3ccccc3C2=O)c1C (centres undefined),n,x,n,n,n
COc1ccc(-n2c(SCC(N)=O)nnc2-c2cccnc2)cc1,n,n,n,n,n
Cc1ccccc1Cn1cc(S(=O)(=O)c2ccc(F)cc2)c(=O)c2cc3c(cc21)OCO3,n,x,n,n,n
C(=N/Nc1nccs1)/c1cccnc1,x,x,n,n,n
CCc1cccc(C)c1NC(=O)NC1COc2ccccc2C1 (centres undefined),n,x,n,n,n
CC(C)(C)c1csc(NC(=O)Cn2c(=O)oc3ccccc32)n1,n,n,n,n,11.2µM
Cc1ccc(-c2[nH]ncc2CNCc2ccc(CN(C)C)cc2)cc1,x,x,n,n,x
Cc1cc(OC(=O)C(C)(C)C)c([N+](=O)[O-])c(=O)[nH]1,n,x,n,n,1.41µM
CC(C)(C)n1nnnc1C(c1cccc(C#N)c1)N1CCCCCC1 (centres undefined),n,n,n,n,71µM
CNCCOc1ccccc1OC(C)C,u,n,2.2µM,n,18µM
O=C(NCCCn1ccnc1)c1ccco1,u,n,u,n,n[12.7 µM]
Fc1ccc(-c2csc(Nc3ccccn3)n2)cc1,n,n,n,n,79µM
COc1ccccc1Nc1c2c(nc3ccc(NC(=O)/C=C/c4cccc(OC)c4OC)cc13)CCCC2,u,x,u,n,11µM
O=C(CSc1nnc(Cc2cccs2)n1-c1ccc(Cl)cc1)NCc1ccc2c(c1)OCO2,n,n,n,n,50.1µM
COc1ccc(-c2n[nH]c(=S)n2N)c(OC)c1,x,n,7.1µM,u,6.3µM
SMILES,BAZ2B block,L3MBTL1 block,JMJD2A Tudor inh,HP1b chromo inh,G9a block
Cc1sc2nc(C3CC3)nc(N3CCN(C(=O)c4ccccc4F)CC3)c2c1C,n,x,n,n,44.7µM
O=c1c([N+](=O)[O-])c(O)c2cccc3c2n1CCC3,u,x,u,n,79µM
COc1ccccc1CNC(=O)c1cc2c(=O)oc3ccc(C)cc3c2s1,n,x,n,n,n
C=CCn1c(-c2ccc(F)cc2)n[nH]c1=S,n,x,7.08µM,n,20µM
Clc1cc(Br)ccc1OCCN1CCOCC1,u,n,0.79µM,u,10µM
Cc1ccc(C)c(S(=O)(=O)Nc2ccc(O)c(C(=O)O)c2)c1,x,n,n,u,u
CCN(CC)S(=O)(=O)c1ccc(N/N=C/c2ccc(O)cc2O)nc1,25.1µM,u,n,n,n
